In PubChem BioAssay (NCATS):
Results filed as inconclusive are left out. Active and inactive are the calls of the source. Unless noted, calls come from the whole dose curve; as a rule, active = well fitted curve in the direction sought with a large enough effect; inconclusive = small, poorly fitted or top-dose-only effect, or another doubt; inactive = no such curve, though single readings can be large; an effect the other way counts as inactive or inconclusive.

Key:
[1] = Cell Viability - Renal Proximal Tubule (AID 545); details: renal proximal tubule cells viability; at 91.7 µM (top of the series), primary cells of rat origin unless noted;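 note: cells exposed to compound for 40 hours; nearly all actives have a fitted effect of over 40% in size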
Summary of the method: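 Rat kidney proximal tubule cells, freshly isolated; 1000 cells/well, 5 hr settle, compound 40 hr 37 °C. CellTiter-Glo 20 min RT, luminescence read. AC50 by standard Hill fit.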

[2] = Cellular Toxicity (caspase-3) HUV-EC-C (AID 656); details: HUV-EC-C cells, caspase-3 activation (apoptosis), vehicle = 0, 100 µM tamoxifen = 100%; series mostly up to 92.2 µM
Summary of the method: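 Luminescent caspase-3/7 activation (aminoluciferin substrate cleavage) in HUV-EC-C cells after 16 hr compound exposure, 37°C. Signal normalized to DMSO basal and 100 uM tamoxifen as 100%; AC50 from concentration-response fitted with the Hill equation.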

[3] = Cellular Toxicity (caspase-3) BJ (AID 658); details: BJ fibroblasts, luminescence, normalized: DMSO 0%, staurosporine 100%; series mostly up to 91.7 µM
Summary of the method: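 Readout: Caspase-Glo 3/7 luminescence increase in BJ cells after 16 hr treatment at 37 °C. Staurosporine and tamoxifen served as positive controls; AC50 values came from Hill modelling of data normalized to DMSO and 10 uM staurosporine.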

[4] = Cellular Toxicity (caspase-3) SK-N-SH (AID 661); details: SK-N-SH caspase-3 activation, qHTS, DMSO as zero, staurosporine as full; series mostly up to 91.7 µM
Summary of the method: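 Human SK-N-SH neuroblastoma cells, 1500/well, were exposed to compounds for 16 hours at 37 °C. Caspase-Glo 3/7 luminescence was normalized to DMSO (basal) and 10 uM staurosporine (100%), and AC50 came from a Hill fit.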

[5] = Cellular Toxicity (caspase-3) H-4-II-E (AID 663); details: H-4-II-E rat hepatoma, scaled: DMSO 0%, 100 µM tamoxifen 100%; series mostly up to 92.2 µM;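 note: cells exposed to compound for 16 hr before readout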
Summary of the method: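 Apoptosis induction is scored as increased luminescence from caspase 3/7 substrate cleavage in rat hepatoma H-4-II-E cells exposed to compound for 16 hr. Activity is scaled between DMSO and 100 uM tamoxifen.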

[6] = Cellular Toxicity (caspase-3) N2a (AID 665); details: N2a cells, luminescence, normalized: DMSO 0%, 10 µM staurosporine 100%; at 92.2 µM (top of the series);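 note: compound exposure lasted 16 h at 37 °C before readout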
Summary of the method: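 Mouse N2a neuroblastoma cells, 1500 per well, treated 16 h at 37 °C in complete medium; caspase-3/7 activity by Caspase-Glo luminescence after 1 h. Normalized to DMSO and 10 uM staurosporine; AC50 from Hill fits.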

[7] = Cellular Toxicity (caspase-3) NIH 3T3 (AID 666); details: NIH 3T3 caspase-3 activation, apoptosis/toxicity, 0% DMSO, 100% is 100 µM tamoxifen; series mostly up to 92.2 µM;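 note: 0% = DMSO basal and 100% = 100 µM tamoxifen stimulation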
Summary of the method: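 Mouse NIH 3T3 fibroblasts (1000/well) treated 16 h at 37 C; caspase-3/7 activity measured by Caspase-Glo 3/7 luminescence after 20 min. Normalized to DMSO and 100 uM tamoxifen; AC50 from Hill fits.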

[8] = Cellular Toxicity (caspase-3) Renal Proximal Tubule (AID 667); details: renal proximal tubule cells; at 91.7 µM (top of the series), primary cells freshly taken from rat, solvent-only wells 0%, staurosporine 100% unless noted;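 note: cells exposed to compound for 16 hours at 37 °C before detection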
Summary of the method: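 Luminescent caspase 3/7 signal from peptide-aminoluciferin cleavage measures apoptosis in freshly isolated rat kidney proximal tubule cells after 16 h compound exposure. Concentration-response data are normalized to DMSO and 10 uM staurosporine, and AC50 values come from Hill equation fits.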

[9] = MultiTox-Fluor Cytotoxicity Assay - LYMP1-001 - Dead Cells (AID 946); details: LYMP1-001 lymphoblastoid cells, dead-cell protease fluorescence; series mostly up to 92.2 µM; note: potency is the fitted concentration of half-maximal effect
Summary of the method: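 AC50 from Hill fit of concentration-response; data normalized to DMSO (basal) and 15 uM tetraoctylammonium bromide (100%). LYMP1-001 lymphoblastoid cells, 2500/well, 16 hr compound at 37 C; dead-cell protease fluorescence, Ex/Em 485/520.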

[10] = Cell Viability - LYMP1-002 - Assay at 16 hr (AID 948); details: LYMP1-002 lymphoblastoid cell viability; series mostly up to 92.2 µM; note: potency is the fitted concentration of half-maximal effect;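 for activity change, negative = cytotoxicity: 0% = DMSO alone and full effect = 92 µM tetraoctylammonium bromide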
Summary of the method: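 LYMP1-002 human lymphoblastoid cells, 2500/well; 5 hr 37 C; cpd 16 hr 37 C; CellTiter-Glo 30 min RT; luminescence (ATP). Concentration-response, Hill-fit AC50. Pos ctrl tetraoctylammonium bromide.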

[11] = MultiTox-Fluor Cytotoxicity Assay - LYMP1-002 - Dead Cells (AID 960); details: LYMP1-002 lymphoblastoid cells, dead-cell protease fluorescence; series mostly up to 46.1 µM; note: potency is the fitted concentration of half-maximal effect; nearly all actives have a fitted effect of over 60% in size
Summary of the method: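 Human lymphoblastoid LYMP1-002 cells, 2500/well, treated 16 h at 37 C; dead-cell protease cleavage of bis-AAF-R110 read by fluorescence (485/520); normalized to DMSO and 15 uM tetraoctylammonium bromide; AC50 from Hill fit.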

[12] = MultiTox-Fluor Cytotoxicity Assay - LYMP1-003 - Dead Cells (AID 961); details: LYMP1-003 lymphoblastoid cells, dead-cell protease fluorescence; series mostly up to 92.2 µM; note: potency is the fitted concentration of half-maximal effect; nearly all actives have a fitted effect of over 70% in size
Summary of the method: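 Human lymphoblastoid LYMP1-003 cells (2500/well) were treated with compounds for 16 hr at 37 C in complete medium. Dead-cell protease release was read by bis-AAF-R110 fluorescence (Ex/Em 485/520). AC50 came from Hill fits, normalized to DMSO and 15 uM tetraoctylammonium bromide.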

[13] = Cell Viability - LYMP1-003 - Assay at 24 hr (AID 963); details: LYMP1-003 lymphoblastoid cell viability; series mostly up to 92.2 µM; note: potency is the fitted concentration of half-maximal effect
Summary of the method: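 Human lymphoblastoid LYMP1-003 cells, 2500/well, treated 24 h at 37 C in complete medium. Viability read as intracellular ATP by CellTiter-Glo luminescence after 30 min at room temperature; AC50 from Hill-equation fits of qHTS concentration-response.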

[14] = Cell Viability - LYMP1-003 - Assay at 40 hr (AID 964); details: LYMP1-003 lymphoblastoid viability; series mostly up to 92.2 µM; note: nearly all actives have a fitted effect of over 60% in size; note: potency is the fitted concentration of half-maximal effect
Summary of the method: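 LYMP1-003 human lymphoblastoid cells, 2500/well, preincubated 5 h at 37 C, then treated with compound for 40 h at 37 C. Intracellular ATP read by CellTiter-Glo luminescence after 30 min at room temperature; AC50 from Hill-equation fits.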

[15] = Cell Viability - LYMP2-003 (AID 965); details: LYMP2-003 lymphoblastoid cell viability; series mostly up to 92.2 µM;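 note: cells exposed to compounds for 24 h before reading; nearly all actives have a fitted effect of over 50% in size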; note: potency is the fitted concentration of half-maximal effect;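 for activity change, negative = cytotoxicity: 0% = DMSO only and full effect = 92 µM tetraoctylammonium bromide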
Summary of the method: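 CellTiter-Glo luminescence (cellular ATP) after 24 h compound exposure at 37 C in complete medium; 2500 cells/well, 5 h settling beforehand. Concentration-response fitted to standard Hill equation for AC50. Tetraoctylammonium bromide served as positive control.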

[16] = Cell Viability - LYMP2-011 (AID 969); details: LYMP2-011 lymphoblastoid cells viability; series mostly up to 92.2 µM; note: nearly all actives have a fitted effect of over 60% in size; note: potency is the fitted concentration of half-maximal effect
Summary of the method: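 2500 cells/well in complete medium, compound-treated 24 h at 37 C. Viability read as intracellular ATP by CellTiter-Glo luminescence after 30 min at room temperature. AC50 from Hill fits of qHTS concentration-response data.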

[17] = Cell Viability - LYMP2-017 (AID 972); details: LYMP2-017 lymphoblastoid cell viability; series mostly up to 92.2 µM; note: nearly all actives have a fitted effect of over 55% in size; note: potency is the fitted concentration of half-maximal effect; for activity change, negative = cytotoxicity: % is set by controls: 0 for no effect and ±100 for the full control effect
Summary of the method: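 LYMP2-017 human lymphoblastoid cells (2500/well) settled 5 hr at 37 C, then exposed to compound 24 hr at 37 C in complete medium. Viability taken as intracellular ATP by CellTiter-Glo luminescence after 30 min at RT; AC50 from Hill fits.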

[18] = biological target: Voltage-gated inwardly rectifying potassium channel KCNH2 (Homo sapiens) (UniProt Q12809); assay: qHTS Assay for Small Molecule Inhibitors of the Human hERG Channel Activity (AID 588834); details: U2OS BacMam hERG, FluxOR thallium flux fluorescence; series mostly up to 92.2 µM;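 note: potency is the fitted concentration of half-maximal effect; lower thallium flux fluorescence means stronger hERG block; nearly all actives have a fitted effect of over 50% in size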
Sequence of Voltage-gated inwardly rectifying potassium channel KCNH2 (Homo sapiens) (Q12809 whole entry, looked up): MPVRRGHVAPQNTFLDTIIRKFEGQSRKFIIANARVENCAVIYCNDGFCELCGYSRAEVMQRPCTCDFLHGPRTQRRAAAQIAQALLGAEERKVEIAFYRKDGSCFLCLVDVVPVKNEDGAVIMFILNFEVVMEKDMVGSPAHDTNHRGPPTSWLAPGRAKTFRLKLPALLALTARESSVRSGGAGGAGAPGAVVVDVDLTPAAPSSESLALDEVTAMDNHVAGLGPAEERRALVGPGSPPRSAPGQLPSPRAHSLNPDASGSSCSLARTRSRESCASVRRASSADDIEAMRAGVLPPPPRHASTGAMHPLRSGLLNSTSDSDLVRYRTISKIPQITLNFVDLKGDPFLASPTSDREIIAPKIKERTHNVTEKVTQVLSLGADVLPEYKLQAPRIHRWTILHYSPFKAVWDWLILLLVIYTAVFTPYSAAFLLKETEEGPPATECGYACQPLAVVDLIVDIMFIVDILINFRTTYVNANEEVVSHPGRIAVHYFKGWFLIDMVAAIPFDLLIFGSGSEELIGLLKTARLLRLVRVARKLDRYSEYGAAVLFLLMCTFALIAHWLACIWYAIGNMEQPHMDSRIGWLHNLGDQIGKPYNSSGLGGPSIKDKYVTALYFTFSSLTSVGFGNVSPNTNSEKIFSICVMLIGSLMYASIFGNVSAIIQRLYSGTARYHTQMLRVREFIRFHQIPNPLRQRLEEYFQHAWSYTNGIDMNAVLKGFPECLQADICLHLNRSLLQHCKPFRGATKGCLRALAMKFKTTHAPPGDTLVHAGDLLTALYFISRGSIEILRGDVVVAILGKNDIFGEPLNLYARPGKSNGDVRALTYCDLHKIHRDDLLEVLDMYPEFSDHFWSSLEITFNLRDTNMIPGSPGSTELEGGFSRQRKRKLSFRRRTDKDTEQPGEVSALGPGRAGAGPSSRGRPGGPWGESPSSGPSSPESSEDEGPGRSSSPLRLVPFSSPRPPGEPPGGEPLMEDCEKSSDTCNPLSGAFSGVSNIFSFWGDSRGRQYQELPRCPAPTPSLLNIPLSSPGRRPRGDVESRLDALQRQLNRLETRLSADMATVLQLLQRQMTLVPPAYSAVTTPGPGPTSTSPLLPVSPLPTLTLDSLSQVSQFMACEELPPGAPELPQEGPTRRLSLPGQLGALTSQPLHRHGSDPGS
Summary of the method: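 Concentration-response qHTS measuring drop in thallium-sensitive dye signal. U2OS cells carrying BacMam hERG; compound exposure ~10 min, then stimulation buffer and 2 min read at 1 sec intervals.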

[19] = qHTS assay for small molecule disruptors of the mitochondrial membrane potential - 1 hr assay (AID 651754; calls by dose curve; note: nearly all actives have a fitted effect of over 35% in size; note: potency is the fitted concentration of half-maximal effect); details: series mostly up to 92.2 µM
Summary of the method: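 HepG2 cells, attached overnight, were exposed to compound for 1 hr at 37C, then stained 30 min with a potentiometric dye. Ratio of red aggregate (590nm) to green monomer (535nm) fluorescence reports membrane potential; collapse shifts signal toward green.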

[20] = qHTS assay for small molecule disruptors of the mitochondrial membrane potential - 5 hr assay (AID 651755; calls by dose curve; note: nearly all actives have a fitted effect of over 40% in size; note: potency is the fitted concentration of half-maximal effect); details: JC-1-type ratio dye; series mostly up to 92.2 µM
Summary of the method: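 HepG2, 2,000 cells/well, overnight attach; cpd or DMSO 5 hr, 37C/5% CO2; Mito-MPS 30 min 37C; fluor 490/535 + 540/590 nm.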

CCCCCCCCCc1ccc(O)cc1
inactive: outcome [2] | outcome [3] | outcome [4] | outcome [5] | outcome [7] | Potency [10] | Potency [13] | Potency [14] | Potency [15] | Potency [16] | Potency [17]
active: activity change, negative = cytotoxicity [1] -80.8% | caspase-3 activation [6] 98.6% | caspase-3 activation [8] 172% | Potency [9] 39.8 µM | Potency [11] 25.1 µM | Potency [12] 39.8 µM | Potency [18] 31.6 µM | Potency [19] 10.6 µM | Potency [20] 16.8 µM

O=C1C(Cl)=C(Cl)C(=O)C(Cl)=C1Cl
inactive: outcome [2] | outcome [3] | outcome [4] | outcome [5] | caspase-3 activation [6] -13.5% | outcome [7] | caspase-3 activation [8] -16.1% | Potency [19] | Potency [20]
active: activity change, negative = cytotoxicity [1] -104% | Potency [9] 12.6 µM | Potency [10] 31.6 µM | Potency [11] 15.8 µM | Potency [12] 25.1 µM | Potency [13] 31.6 µM | Potency [14] 31.6 µM | Potency [15] 20 µM | Potency [16] 25.1 µM | Potency [17] 20 µM | Potency [18] 44.7 µM
